Data reported in PubChem BioAssay (NCATS).
Records with an inconclusive call do not appear. Calls of active or inactive are those of the source. The call rests on the fitted dose curve; in most records, active means well fitted curve in the direction sought with a large enough effect; inconclusive means small, poorly fitted or top-dose-only effect, or another doubt; inactive means no such curve, though single readings can be large; an effect the other way counts as inactive or inconclusive. Bridge positions count the residues as written; N and C are the ends. Square brackets hold non-standard residues; d marks the D form. Peptide text beside a SMILES is read from it. * marks the point of attachment. Ileψ(thiazoline)Cys = CC[C@H](C)[C@H](N)C1=N[C@H](C(=O)*)CS1; d(aIle) = CC[C@H](C)[C@@H](N)C(=O)O; dOrn = NCCC[C@@H](N)C(=O)O

Key:
[1] = S16 Schwann cell viability assay (CellTiter-Glo assay) (AID 624031);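 further: native untransfected S16 rat Schwann cells; cellular ATP luminescence as a viability measure; nearly all actives have a fitted effect of over 70% in size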
How it was run: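 Following overnight culture in 10% FBS DMEM, parental S16 rat Schwann cells are dosed for 24 h at 37 °C. Viability is read as CellTiter-Glo luminescence and expressed as % activity relative to DMSO (0%) and no-cell wells.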

3D7 = assay: qHTS profiling for inhibitors of Plasmodium falciparum proliferation (AID 504749); further: nearly all actives have a fitted effect of over 60% in size; further: potency means the concentration at half of the fitted maximal effect; conditions: P. falciparum in erythrocytes, SYBR Green DNA, 72 h; series mostly up to 12.8 µM
How it was run: (§1)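 SYBR Green fluorescence of parasite DNA, read after lysis and overnight dark incubation, measured growth over 72 h in erythrocyte culture at 0.3% parasitemia and 2.5% hematocrit. Data normalised to DMSO and 0.29 uM artemisinin, with plate-drift correction.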

ATS189 = assay: as above; conditions: P. falciparum in erythrocytes, SYBR Green DNA, 72 h; series mostly up to 12.8 µM
How it was run: as §1

CP191 = assay: as above; conditions: P. falciparum in erythrocytes, SYBR Green DNA, 72 h; series mostly up to 12.8 µM
How it was run: as §1

CP201 = assay: as above; conditions: P. falciparum in erythrocytes, SYBR Green DNA, 72 h; series mostly up to 12.8 µM
How it was run: as §1

CP315 = assay: as above; conditions: P. falciparum in erythrocytes, SYBR Green DNA, 72 h; series mostly up to 12.8 µM
How it was run: as §1

CP329 = assay: as above; conditions: P. falciparum in erythrocytes, SYBR Green DNA, 72 h; series mostly up to 12.8 µM
How it was run: as §1

DIV14 = assay: as above; conditions: P. falciparum in erythrocytes, SYBR Green DNA, 72 h; series mostly up to 12.8 µM
How it was run: as §1

ECU = assay: as above; conditions: P. falciparum in erythrocytes, SYBR Green DNA, 72 h; series mostly up to 12.8 µM
How it was run: as §1

FAB9 = assay: as above; conditions: P. falciparum in erythrocytes, SYBR Green DNA, 72 h; series mostly up to 12.8 µM
How it was run: as §1

JCK = assay: as above; conditions: P. falciparum in erythrocytes, SYBR Green DNA, 72 h; series mostly up to 12.8 µM
How it was run: as §1

N140 = assay: as above; conditions: P. falciparum in erythrocytes, SYBR Green DNA, 72 h; series mostly up to 12.8 µM
How it was run: as §1

PAD = assay: as above; conditions: P. falciparum in erythrocytes, SYBR Green DNA, 72 h; series mostly up to 12.8 µM
How it was run: as §1

PC49 = assay: as above; conditions: P. falciparum in erythrocytes, SYBR Green DNA, 72 h; series mostly up to 12.8 µM
How it was run: as §1

TAB165 = assay: as above; conditions: P. falciparum in erythrocytes, SYBR Green DNA, 72 h; series mostly up to 12.8 µM
How it was run: as §1

W2 = assay: as above; conditions: P. falciparum in erythrocytes, SYBR Green DNA, 72 h; series mostly up to 12.8 µM
How it was run: as §1

CP217 = assay: as above; conditions: P. falciparum in erythrocytes, SYBR Green DNA, 72 h; series mostly up to 12.8 µM
How it was run: as §1

CP237 = assay: as above; conditions: P. falciparum in erythrocytes, SYBR Green DNA, 72 h; series mostly up to 12.8 µM
How it was run: as §1

CP256 = assay: as above; conditions: P. falciparum in erythrocytes, SYBR Green DNA, 72 h; series mostly up to 12.8 µM
How it was run: as §1

TAB113 = assay: as above; conditions: P. falciparum in erythrocytes, SYBR Green DNA, 72 h; series mostly up to 12.8 µM
How it was run: as §1

Measured: Potency

CO[C@H]1[C@H](O[C@H]2O[C@@H](C)[C@@H](O[C@@H]3C[C@](C)(O)[C@H](O)[C@H](C)O3)[C@@H](N(C)C)[C@@H]2O)[C@@H](CC=O)C[C@@H](C)[C@@H](O[C@H]2CC[C@H](N(C)C)[C@H](C)O2)/C=C\C=C/C[C@@H](C)OC(=O)C[C@H]1O
active: W2 3.22 µM
not listed: CP217 | CP237 | CP256 | TAB113
inactive: all other assays above

O[C@@](CCN1CCCC1)(c1ccccc1)C1CCCCC1
active: DIV14 2.87 µM | W2 0.455 µM
not listed: CP201 | CP329 | N140 | PAD | PC49 | TAB165
inactive: all other assays above

Cc1ccc2c(c1)c1c3n2CCN[C@H]3CCC1
active: CP237 12.6 µM | DIV14 6.01 µM
not listed: [1] | ATS189 | ECU | PAD | TAB165 | W2
inactive: all other assays above

C[C@H]1CS(=O)(=O)CCN1/N=C\c1ccc([N+](=O)[O-])o1
not listed: [1] | DIV14 | W2
inactive: all other assays above

CC(C)(C)NC[C@@H](O)COc1ccccc1C1CCCC1
active: ATS189 3.16 µM | CP217 3.16 µM | CP237 3.55 µM | CP256 3.98 µM | DIV14 2.03 µM | ECU 3.55 µM | JCK 3.16 µM | N140 3.16 µM | PAD 3.16 µM | PC49 2.24 µM | TAB113 3.98 µM | TAB165 3.55 µM | W2 0.572 µM

NC[C@@H]1O[C@H](O[C@@H]2[C@H](O[C@@H]3O[C@H](CO)[C@@H](O)[C@@H]3O)[C@@H](O)[C@@H](N)C[C@H]2N)[C@@H](N)[C@H](O)[C@@H]1O
inactive: all assays above

C=C1c2c(Cl)ccc(O)c2C(O)=C2C(=O)[C@@]3(O)C(O)=C(C(N)=O)C(=O)[C@@H](N(C)C)[C@@H]3[C@@H](O)[C@H]12
active: W2 6.42 µM
not listed: 3D7 | ATS189 | ECU | TAB165 | CP217 | CP237 | TAB113
inactive: all other assays above

C1CCN2C[C@@H]3C[C@@H](CN4CCCC[C@H]34)[C@H]2C1
not listed: W2
inactive: all other assays above

CCC(=O)OCC(=O)[C@@]1(OC(=O)CC)[C@H](C)C[C@@H]2[C@@H]3[C@H]([C@@H](O)C[C@@]21C)[C@]1(C)C=CC(=O)C=C1C[C@@H]3Cl
active: DIV14 5.1 µM | TAB165 3.98 µM | W2 1.61 µM
inactive: [1] | CP201 | CP315 | CP329

CCN[C@@H]1C[C@H](N)[C@H](O[C@H]2OC(CN)=CC[C@H]2N)[C@@H](O)[C@H]1O[C@H]1OC[C@@](C)(O)[C@@H](NC)[C@@H]1O
inactive: all assays above

C#C[C@]1(O)CC[C@@H]2[C@H]3CCC4=CCCC[C@@H]4[C@@H]3CC[C@@]21C
inactive: all assays above

CS(=O)(=O)c1ccc([C@H](O)[C@H](CF)NC(=O)C(Cl)Cl)cc1
inactive: [1]

CC1=C(C(=O)O)N2C(=O)[C@@H](NC(=O)[C@@H](N)c3ccc(O)cc3)[C@@H]2SC1
inactive: all assays above

CN1CCO[C@H](c2ccccc2)c2ccccc2C1
active: CP237 2 µM | W2 2.03 µM
not listed: ATS189 | DIV14 | N140 | TAB165 | CP256 | TAB113
inactive: all other assays above

CCN(CCCCOC(=O)c1ccc(OC)c(OC)c1)[C@@H](C)Cc1ccc(OC)cc1
not listed: CP191 | CP201 | CP329 | DIV14 | W2
inactive: all other assays above

CC1(C)[C@@H](OC(=O)CCC(=O)O)CC[C@@]2(C)[C@H]1CC[C@@]1(C)[C@H]2C(=O)C=C2[C@H]3C[C@](C)(C(=O)O)CC[C@]3(C)CC[C@@]21C
inactive: all assays above

CCOC(=O)O[C@@H](C)OC(=O)[C@@H]1N2C(=O)[C@@H](NC(=O)[C@@H](N)c3ccccc3)[C@H]2SC1(C)C
active: W2 5.73 µM
inactive: all other assays above

O=C(O)COCCN1CCN([C@@H](c2ccccc2)c2ccc(Cl)cc2)CC1
active: W2 4.55 µM
not listed: CP191
inactive: all other assays above

C[C@@H]1C[C@H]2[C@@H]3C[C@H](F)C4=CC(=O)C=C[C@@]4(C)[C@]3(F)[C@H](O)C[C@]2(C)[C@@]1(O)C(=O)CO
inactive: all assays above

Clc1ccc([C@H](Cn2ccnc2)OCc2c(Cl)cccc2Cl)c(Cl)c1
active: 3D7 2.51 µM | ATS189 3.98 µM | CP191 3.16 µM | CP217 2.24 µM | CP237 3.16 µM | DIV14 5.1 µM | ECU 1.78 µM | N140 3.16 µM | PAD 3.55 µM | TAB113 3.98 µM | TAB165 0.355 µM | W2 2.03 µM
inactive: [1]

CCN(CC)CCOC(=O)[C@@H](Cc1cccc2ccccc12)C[C@@H]1CCCO1
active: W2 2.28 µM
not listed: DIV14
inactive: all other assays above

CO[C@@H]1C[C@H](O[C@H]2[C@@H](C)[C@H](O[C@@H]3O[C@@H](C)C[C@@H](N(C)C)[C@@H]3OC(C)=O)[C@H](C)C[C@]3(CO3)C(=O)[C@H](C)[C@H](OC(C)=O)[C@H](C)[C@H](C)OC(=O)[C@@H]2C)O[C@H](C)[C@@H]1OC(C)=O
not listed: CP329 | W2
inactive: all other assays above

NC[C@@H]1O[C@@H](O[C@H]2[C@H](O)[C@H](O[C@@H]3O[C@H](CO)[C@@H](O)[C@H](N)[C@@H]3O)[C@@H](N)C[C@H]2N)[C@H](N)C[C@@H]1O
inactive: all assays above

CC(=O)O[C@H]1C[C@@]2(C)[C@H](C[C@@H](O)[C@H]3[C@@]4(C)CC[C@@H](O)[C@@H](C)[C@H]4CC[C@@]32C)C1=C(CCC=C(C)C)C(=O)O
inactive: all assays above

CC[C@H](C)[C@H](N)C1=N[C@H](C(=O)N[C@@H](CC(C)C)C(=O)N[C@@H](CCC(=O)O)C(=O)N[C@@H](C(=O)N[C@H]2CCCCNC(=O)[C@@H](CC(N)=O)NC(=O)[C@@H](CC(=O)O)NC(=O)[C@@H](Cc3cnc[nH]3)NC(=O)[C@@H](Cc3ccccc3)NC(=O)[C@@H]([C@@H](C)CC)NC(=O)[C@@H](CCCN)NC2=O)[C@@H](C)CC)CS1 ({Ileψ(thiazoline)Cys}-LE[d(aIle)]K[dOrn][d(aIle)][dF][dH][dD][dN]; lactam 4-C)
inactive: all assays above
